Source: PubChem BioAssay (Tox21)
Several values for one entry are separate records, joined by “and”; a condition that tells them apart may be missing. Identical values can stand only once. Records with an inconclusive call do not appear. A call without a number means that no potency is given here. The source holds several records for some structures; these can differ, active in one and inactive in another. Activity calls are given as the source filed them. The call rests on the fitted dose curve; in most records, active means well fitted inhibition curve with a large enough effect in the repeat runs; inconclusive means weak or mixed curves, or effect the other way; inactive means no such curve, though single readings can be large or run the other way.

The compounds below were run against Nuclear receptor ROR-gamma (Homo sapiens) (UniProt P51449) (assay: qHTS assay to identify small molecule antagonists of the retinoid-related orphan receptor gamma (ROR-gamma) signaling pathway (AID 1159521; further: nearly all actives have a fitted effect of over 50% in size;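 on activity change, negative = inhibition: CHO cells with doxycycline inducible ROR-gamma driving an RORE luciferase reporter; top concentration of the series differs between compounds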)). Conditions: Tet-on RORgamma CHO cells, RORE-luciferase, 16 h; series mostly up to 92.4 µM.
Outline: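 CHO Tet-on RORγ, RORE-luc reporter. Cpd 2 h pre-incubation, then dox hyclate 1 uM final, 16 h, 37 C/5% CO2. ONE-Glo luminescence; decrease = antagonist.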
Potency means the concentration at half of the fitted maximal effect.

| Compound | Potency | activity change, negative = inhibition |
| --- | --- | --- |
| Cc1ccnc2c1NC(=O)c1cccnc1N2C1CC1 | inactive |  |
| CC(C(O)c1ccc(O)cc1)N1CCC(Cc2ccccc2)CC1 (configuration not stated) | inactive |  |
| NCCCCCC(=O)O | inactive |  |
| NC12CC3CC(CC(C3)C1)C2 | inactive |  |
| CC(=O)OCCOCCOCCOC(C)=O | inactive |  |
| CC[C@@H](N)CO | inactive |  |
| CCC(CO)(CO)COCC(CC)(CO)CO | inactive |  |
| COc1ccc(Cc2cnc(N)nc2N)cc1OC | inactive |  |
| O=C(OCc1ccccc1)c1ccc(O)cc1 | inactive |  |
| CCCC(=O)c1ccccc1 | inactive |  |
| COc1nc(C)nc(Cl)c1NC1=NCCN1 | inactive |  |
| CCCCN(CCO)CCCC | inactive |  |
| COc1ccc(COC(C)=O)cc1 | inactive |  |
| CC(=O)CC(C)=O | inactive |  |
| CCN1CCCC1CNC(=O)c1cc(S(=O)(=O)CC)c(N)cc1OC (configuration not stated) | inactive |  |
| C1COC(NC(C2CC2)C2CC2)=N1 | inactive |  |
| NC(N)=NC(=O)Cc1c(Cl)cccc1Cl | inactive |  |
| CCC(=O)/C=C/C1C(C)=CCCC1(C)C (configuration not stated) | inactive |  |
| C=C(C)C(=O)O | inactive |  |

| Compound | Potency | activity change, negative = inhibition |
| --- | --- | --- |
| CC(C)(C)c1ccccc1 | inactive |  |
| [Cl][In]([Cl])[Cl] | inactive |  |
| Cc1occc(=O)c1OC(=O)C(C)C | inactive |  |
| NC(N)=Nc1nc(CSCC/C(N)=N/S(N)(=O)=O)cs1 | inactive |  |
| CCCCCCCCCCCCCCCCCl |  | 19.2% [at 19 µM] (inactive) |
| COC(c1ccccc1)(c1ccccc1)[C@H](Oc1nc(C)cc(C)n1)C(=O)O | inactive |  |
| CCCCC/C=C/CC1CC(=O)OC1=O (configuration not stated) | inactive |  |
| O=C(O)c1cc(Cl)cc(Cl)c1 | inactive |  |
| CCn1cc(C(=O)O)c(=O)c2cc(F)c(N3CCNC(C)C3)c(F)c21 (configuration not stated) | inactive |  |
| O=C(O)c1cn(-c2ccc(F)cc2)c2cc(N3CCNCC3)c(F)cc2c1=O | inactive |  |
| CC(=O)CC(=O)Nc1ccc2[nH]c(=O)[nH]c2c1 | inactive |  |
| OCC(CO)N[C@H]1C[C@](O)(CO)[C@@H](O)[C@H](O)[C@H]1O | inactive |  |
| C#CC(C)(CC)OC(=O)c1ccccc1C(=O)O (configuration not stated) | inactive |  |
| c1cnc2cc3c(cc2n1)C1CNCC3C1 | inactive |  |
| NCCO | inactive |  |
| CC(=O)Nc1ccc(C(=O)CCl)cc1 | inactive and 13.7 µM (active) |  |
| c1ccc2c(c1)CCCC2C1=NCCN1 (configuration not stated) | inactive |  |
| CC(C)CCOC(=O)c1ccc(N(C)C)cc1 | inactive |  |
